# Screens from PubChem.
# mIDH1 inhibitor: blocks human mutant IDH1 R132H enzyme; O75874; IDH1-R132H enzyme, NADPH consumption, diaphorase/resazurin fluorescence; Potency, µM (doses to about 76.6 µM), for inactives: at the highest dose activity change, negative = inhibition, most hits filed as inhibitors; 390,000 compounds, 0.093% hits; further: potency means the concentration at half of the fitted maximal effect; on the % scale 0 is the no-effect control and ±100 the full control effect; nearly all actives have a fitted effect of over 65% in size
# Target sequence (O75874 whole entry R132H, stated change not applied): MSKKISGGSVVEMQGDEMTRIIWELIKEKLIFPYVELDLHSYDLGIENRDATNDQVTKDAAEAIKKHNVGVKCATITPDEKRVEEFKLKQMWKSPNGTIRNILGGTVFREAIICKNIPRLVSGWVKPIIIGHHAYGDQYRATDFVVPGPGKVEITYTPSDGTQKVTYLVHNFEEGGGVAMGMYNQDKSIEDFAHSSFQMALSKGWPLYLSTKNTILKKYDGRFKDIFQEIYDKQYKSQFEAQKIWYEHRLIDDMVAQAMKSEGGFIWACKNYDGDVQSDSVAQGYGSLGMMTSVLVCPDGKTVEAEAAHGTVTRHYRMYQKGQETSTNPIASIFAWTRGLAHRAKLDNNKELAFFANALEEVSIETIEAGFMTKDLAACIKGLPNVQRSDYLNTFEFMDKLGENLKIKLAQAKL
#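 IDH1-R132H (0.5 ug/mL) preincubated 30 min with compound, then NADPH (0.016 mM) and alpha-KG (2 mM) added; 80 min at RT, pH 7.5. Remaining NADPH coupled via diaphorase/resazurin to fluorescence (540/590 nm); concentration-response curves normalized to no-enzyme control.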
# PTHR1 agonist: agonists of human PTHR1 parathyroid hormone receptor; Q03431; Potency, µM (highest dose often 115 µM), inactives show at the highest dose activation, usual class: activators; AID 743266; HEK293 GP2 PTHR1 cells, GloSensor cAMP luminescence, 1 h; 410,000 compounds, 0.075% hits; further: potency means the concentration at half of the fitted maximal effect; nearly all actives have a fitted effect of over 55% in size
#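 HEK-293-derived GP2 cells expressing PTHR1 and a GloSensor cAMP reporter, 3,000/well, plated overnight, given luciferin plus IBMX (each 0.5 mM as added) for 1 h at 37 °C, then compound for 1 h at 37 °C. Luminescence was read after 15 min at room temperature.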
# LDHA inh: blocks human lactate dehydrogenase A. purified LDHA, NADH/diaphorase-resazurin fluorescence; stronger effect = lower value. 480,000 compounds, 0.15% hits. activity change, % (values are at about 110 or 230 µM). AID 1347041. P00338; in the data active means activity change below about -30%; inconclusive means mostly about -25% to -30%;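 further: plate controls were DMSO wells for no effect and wells without enzyme for full effect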
#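 Human LDH5 (2 nM) was incubated with 0.06 mM NADH and 0.2 mM pyruvate for 5 min at room temperature in Tris pH 7.4. Remaining NADH was coupled through diaphorase/resazurin, and resorufin fluorescence was read at 0 and 20 min.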
# GLP1R cytotox: cytotoxic in the GLP-1 receptor inverse agonist counter-screen. AID 624418. 410,000 compounds, 0.13% hits. Potency, µM (doses to about 38.3 µM), without a hit: at the top dose activity change, negative = inhibition, hits mostly inhibitors. HEK293 cAMP-luciferase reporter cells, luminescence, 24 h;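 further: loss of luciferase light is scored as toxicity; potency means the concentration at half of the fitted maximal effect; on the % scale 0 is the no-effect control and ±100 the full control effect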
#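 Luminescence readout: signal drop marks cytotoxicity. Plated cells grew 12 h at 37 °C, 5% CO2, received 23 nL compound for 24 h, then got luciferase reagent, read after 12 min at RT.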
# GLP-1R agonist: agonists of human GLP-1 receptor; P43220; HEK293 GLP-1R CRE-luciferase, luminescence, 4-6 h; cells express a hypersensitive GLP-1R form; Potency, µM (top dose mostly 45.6 µM), inactives show at the top dose activation, usual class: activators; 380,000 compounds, 0.007% hits; AID 624172; further: potency means the concentration at half of the fitted maximal effect; % of control where 0% means no effect
# GLP-1R inv ag: acts as inverse agonist at human GLP-1 receptor | Potency, µM (top dose mostly 38.3 µM), inactives show top-dose activity change, negative = inhibition, usual class: inhibitors | HEK293 GLP-1R CRE-luciferase, luminescence, 24 h; GLP-1R form is constitutively active | P43220 | 410,000 compounds, 1.6% hits; further: potency means the concentration at half of the fitted maximal effect; on the % scale 0 is the no-effect control and ±100 the full control effect; nearly all actives have a fitted effect of over 55% in size
#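 Seeding at 200 cells/uL, 12 h culture, 24 hr compound treatment, then luciferase reagent and a luminescence read; cells are HEK293 stably expressing a constitutively active GLP-1R plus cAMP-responsive luciferase.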
# Active calls of the source: *; i = inactive; ? = inconclusive; · = no result given; [ ] = remark or other dose. An excerpt weighted towards active compounds, which were near 1.7% of everything screened. Unless noted, the call rests on the fitted dose curve; in most records, active means well fitted curve in the direction sought with a large enough effect; inconclusive means small, poorly fitted or top-dose-only effect, or another doubt; inactive means no such curve, though single readings can be large; an effect the other way counts as inactive or inconclusive.
SMILES,mIDH1 inhibitor,PTHR1 agonist,LDHA inh,GLP1R cytotox,GLP-1R agonist,GLP-1R inv ag
CCOc1ccc(C(=O)COC(=O)c2c(-c3ccccc3)noc2C)cc1,-7%,i,-1,?,10%,10µM*
CCN(CC(=O)Nc1ccccc1C(F)(F)F)C(=O)C1CSC2(C)CCC(=O)N12 (stereo unspecified),6%,i,-6,-10%,9%,11µM*
Cn1ccnc1SCC(=O)c1ccc(Cl)cc1,0%,-40%,-1,-14%,3%,21%
Cc1cc(C)n(-c2ccc(C(=O)Nc3ccc(S(=O)(=O)NCc4ccco4)cc3)cc2)n1,3%,-28%[57.5 µM],-2,-25%,-16%,11µM*
Nc1nc(CN2CCN(C(=O)c3ccc(F)cc3F)CC2)nc2ccccc12,·,·,9,·,·,·
COc1ccccc1CCNC(=O)c1ccc(-c2nc(CSc3ccc(C)cc3)c(C)o2)cc1,30%,-7%,4,11%,·,10µM*
O=C(c1ccccc1)C(Nc1cccc([N+](=O)[O-])c1)c1ccccc1 (stereo unspecified),-4%,-16%,3,-2%,21%,7.9µM*
COc1ccc(/C=N/NC(=O)c2[nH]c3ccc(Br)cc3c2-c2ccccc2)cc1,-3%,-8%,-10,?,?,-77%
Cc1nc(NC(C)(C)C)sc1C(=O)Nc1ccccc1,·,·,-2,·,·,·
O=C(NC1CCCC1)C(c1ccc(O)cc1)N(CC1CCCO1)C(=O)C1COc2ccccc2O1 (stereo unspecified),11%,i,-2,-11%,-1%,-17%
O=C(CCC1CCCCC1)NCCC12CC3CC(CC(C3)C1)C2,·,·,-1,·,·,·
Cc1[nH]c2ccccc2c1/C=N/NC(=O)c1cccc(S(=O)(=O)Nc2cccc(C(F)(F)F)c2)c1,23%,-71%,-9,?,0%,13µM*
COc1ccc(-c2c(NC(=O)C(C)C)oc3c(C)cccc3c2=O)cc1OC,·,·,0,·,·,·
Cn1c(=O)cc(SCC(=O)NCc2ccc(F)cc2)c2ccc(Cl)cc21,-9%,i,-2,-4%,·,0%
Cc1ccc(SC[C@H](Cc2ccccc2)N2CC[C@@H](C)CCC2=O)cc1,3%,-50%,2,-6%,-1%,10µM*
CCn1nc(C(=O)OCC(=O)c2ccc(C3CCCCC3)cc2)c2ccccc2c1=O,·,·,8,·,·,·
CC(=O)N(c1cccc(Cl)c1)c1nc(COC(=O)C=C(C)C)cs1,·,·,-5,·,·,·
NC(=S)NN=C1c2ccccc2-c2ccccc21,4%,-43%,-8,1.4µM*,17%,?
Cc1ccc(C)c(OCc2cc(C(=O)N3CCN(c4ccccc4C)CC3C)no2)c1 (stereo unspecified),9%,-18%,3,8%,-7%,2.5µM*
COc1ccc(CN2CCN(Cc3cccc(Oc4ccccc4)c3)CC2)c(OC)c1OC,4%,-27%,-13,5%,8%,?
Cc1occc1-c1nnc(SCC(=O)NC2CCCC2)n1-c1ccccc1,-6%,i,-2,-4%,0%,11µM*
Nc1nccnc1C(=O)Nc1ccc(C(=O)NCc2ccc(F)cc2)cc1,·,·,7,·,·,·
CC(C)(C)CC(C)(C)c1ccc(O)c(CN2CCN(CCC#N)CC2)c1,8%,0%[57.5 µM],7,-24%,4%,11µM*
Fc1ccc2cnc(-c3ccccc3)c(-c3cc(C(F)(F)F)cc(C(F)(F)F)c3)c2c1,-9%,-26%,5,-13%,-4%,4.5µM*
CCOC(=O)c1cnc(-n2nc(C)cc2C)nc1NCCc1ccccc1,1%,i,6,?,-3%,?
SMILES,mIDH1 inhibitor,PTHR1 agonist,LDHA inh,GLP1R cytotox,GLP-1R agonist,GLP-1R inv ag
Fc1ccc(-c2noc(CSc3nncc4ccccc34)n2)cc1,·,·,5,·,·,·
CN(Cc1ccccc1)C(=O)c1ccc2c(c1)OCO2,4%,-30%[57.5 µM],-6,6%,12%,5%
CC(Oc1cccc(Cl)c1)C(=O)OCc1nc(N)nc(Nc2ccccc2)n1 (stereo unspecified),·,·,-6,·,·,·
CCCN(CC(=O)Nc1ccccc1OC)C(=O)CC1CCCC1,-10%,-4%,-10,14%,1%,8.9µM*
CSc1nc(C)cc(C)c1S(=O)(=O)c1ccccc1C,16%,-26%[57.5 µM],-1,-3%,-11%,5µM*
Cc1[nH]c2ccccc2c1/C=N/N=C(c1ccccc1)c1ccccc1,·,·,0,·,·,·
CN(/N=C/c1cc(Cl)cc(Cl)c1O)c1c(Cl)cccc1[N+](=O)[O-],2%,-19%,1,-2%,9%,8.9µM*
CN(Cc1ccc(Cl)cc1Cl)C(=O)CCNC(=O)Nc1ccccc1,·,·,1,·,·,·
COCOCCn1cc(CN2CCS(=O)(=O)N(Cc3ccc(-c4ccc(Cl)c(Cl)c4)cc3)C(C)C2=O)nn1 (stereo unspecified),-8%,-82%,-1,-26%,0%,11µM*
O=C(Cn1ccc2ccccc21)NCc1ccc(Cl)cc1,·,·,3,·,·,·
COc1ccc(S(=O)(=O)N2c3ccccc3OCC2C)cc1 (stereo unspecified),8%,-13%,-2,-21%,25%,?
CC(=O)c1ccc(N2CCCC(C)C2)cc1 (stereo unspecified),·,·,7,·,·,·
CCN1CCN(Cc2ccc(NC(=O)Nc3ccc(SC)cc3)cc2)CC1,6%,-5%,-4,?,14%,7.9µM*
CCCCCCn1c(=O)n2n(c1=O)C[C@]1(OC(=O)NC3CCCC3)CN(S(=O)(=O)c3ccc(C)cc3)C[C@]1(O)C2,-6%,-20%,0,5%,-5%,?
CCOC(=O)c1ccc(N2C(=O)c3n[nH]c(C)c3C2c2ccc(OC)cc2OC)cc1 (stereo unspecified),-17%,-86%,0,-2%,0%,?
COc1ccc(Cl)cc1N1C(=O)/C(=C\c2sccc2C)N=C1SCC(=O)NC1CC1,1%,-10%[57.5 µM],4,-9%,1%,8.9µM*
CCOc1ccc(NC(=O)c2c(-n3cnnn3)sc(C)c2C)cc1,·,·,1,·,·,·
FC(F)Sc1ccc(NC(=S)NC(c2ccccc2)c2ccccc2)cc1,1%,-25%,-4,?,-5%,4µM*
Fc1ccc(/C=N/NC(=S)NCCc2ccccc2)cc1F,-4%,-5%,-7,13µM*,23%,?
